# Assay results reported in the supplement of paper PMC7156485.
# ± gives the standard deviation of the averaged measurements.
# Experiments:
# Conditions in all cases: concentration: 10 µM; 24 h
# HCC1569 [1] = assay: cell number relative to DMSO (% of DMSO); higher = more cells (less growth inhibition / toxicity)
# Summary of the method: (§1)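 In 384-well plates holding 800 HCC1569 or TDF cells per well in RPMI with 10% FBS, compounds were tested at 10 µM for 24 h at 37 °C in triplicate. Fixation used 3.7% formaldehyde. Staining used a rabbit anti-H1.0 antibody with an AlexaFluor 647 secondary, plus DAPI. Each value, H1.0 nuclear intensity or cell number, is a median of replicates shown as percent of the plate control, and HCC1569 values were smoothed for positional effects.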
# TDF [2] = assay: as above
# Summary of the method: as §1
# TDF [3] = assay: H1.0 immunofluorescence intensity relative to DMSO (% of DMSO); higher = stronger H1.0 induction, active = 120 or more
# Summary of the method: as §1
# HCC1569 [4] = assay: H1.0 immunofluorescence intensity relative to DMSO (% of DMSO); higher = stronger H1.0 induction, active = 140 or more
# Summary of the method: as §1
# 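Throughout, for H1.0 immunofluorescence intensity relative to DMSO: TDF is a line of transformed human dermal fibroblasts of mesenchymal origin.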
# 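Throughout, for cell number relative to DMSO: TDF denotes transformed human dermal fibroblasts of mesenchymal origin.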
Compound,cell number (HCC1569 [1]),cell number (TDF [2]),H1.0 immunofluorescence intensity (TDF [3]),H1.0 immunofluorescence intensity (HCC1569 [4])
CCCCCCC(C(C)O)n1cnc2c(N)ncnc21.Cl (stereo not drawn) [erythro-9-(2-Hydroxy-3-nonyl)adenine hydrochloride],104,108,90.1 (inactive),88.6 (inactive)
COC12C(COC(N)=O)C3=C(C(=O)C(C)=C(N)C3=O)N1CC1NC12 (stereo unspecified) [Mitomycin C],73.2 ± 6,47.6 ± 1.8,105 (inactive),96.2 (inactive)
CN1CCN(c2ccc3c(c2)NC(=C2C(=O)N=c4cccc(F)c4=C2N)N3)CC1,81.3,72.6,93.5 (inactive),149 (active)
Clc1cccc(CNC2=Nc3ccccc3NC23CCNCC3)c1,99,89.6,106 (inactive),124 (inactive)
Cl.NC12CC3CC(CC(C3)C1)C2 [Amantadine hydrochloride],107,109,104 (inactive),98.4 (inactive)
Cc1oncc1C(=O)Nc1ccc(C(F)(F)F)cc1 [Leflunomide],103 ± 3.5,107 ± 3.5,97.1 (inactive),101 (inactive)
COC(=O)c1c(-c2cc(OC)c(OC)c(OC)c2)c2ccnc(OCc3ncccn3)c2c(=O)n1Cc1ccnc(C)c1.Cl,100,110,94.3 (inactive),95.2 (inactive)
Clc1ccc2c(c1)C(N1CCNCC1)=Nc1ccccc1O2 [Amoxapine],99.54 ± 0.74,99.9 ± 2.6,99.7 (inactive),108 (inactive)
COc1cc2c(cc1OC)CC(=O)N(CCCN(C)C[C@H]1Cc3cc(OC)c(OC)cc31)CC2.Cl,100,102,92.6 (inactive),97.3 (inactive)
